Screens (PubChem BioAssay)
AGP1-GFP MLPCN: modulators of AGP1-GFP expression in yeast TOR pathway, primary screen, cell-based, multiplex flow cytometry, S. cerevisiae, MLPCN library. 3 h; GFP as percent of DMSO wells. GFP response vs DMSO, % at 10 µM. 0.02% of 320,000 active;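 active = GFP response relative to DMSO above a set limit, near screen average plus 3 SD, cut at about 150% in these data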;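 note: median GFP channel fluorescence of the gated AGP1 strain per well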
RPL19A-GFP yeast: RPL19A-GFP expression modulators in yeast, primary screen, cell-based, S. cerevisiae, multiplex flow cytometry, MLPCN | AID 2025, 2009 | percent response vs DMSO, % at 10 µM | 0.3% of 330,000 active | S. cerevisiae RPL19A-GFP strain, 3 h; stronger effect = lower value;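 active = percent response vs DMSO below 50%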;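 note: median channel GFP fluorescence of the barcoded RPL19A-GFP strain; ratio of sample median GFP to plate DMSO average so 100% = DMSO; lower means less RPL19A-GFP as with rapamycin TOR inhibition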
LAP4-GFP MLPCN: modulators of LAP4-GFP expression in yeast, primary screen, S. cerevisiae, multiplex flow cytometry, MLPCN library | 3 h; median GFP as percent of DMSO wells | GFP response vs DMSO, % at 10 µM | 0.34% of 320,000 active | AID 2023, 2009;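 active = GFP response vs DMSO above a set limit, about the screen mean plus 3 SD, cut at about 150% in these data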
MEP2 TOR yeast: modulators of MEP2-GFP levels in yeast, primary screen, S. cerevisiae, multiplex flow cytometry, MLPCN library; S. cerevisiae MEP2-GFP strain, 3 h; 100% = DMSO control level; GFP response vs DMSO, % at 10 µM; 0.51% of 330,000 active;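 active = GFP response versus DMSO above a set limit, roughly screen mean plus 3 SD, cut at about 180% in these data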;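 note: median GFP fluorescence of the barcode-gated MEP2-GFP cells per well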
CIT2 TOR yeast: modulators of CIT2-GFP expression in yeast, primary screen, S. cerevisiae, GFP fusion, multiplex flow cytometry, MLPCN library; S. cerevisiae CIT2-GFP strain, 3 h; 100 means same as DMSO wells; GFP response vs DMSO, % at 10 µM; 0.065% of 320,000 active; AID 2029, 2009;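 active = GFP response relative to DMSO above a set limit, near the screen mean plus 3 SD, cut at about 150% in these data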;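 note: ratio of well median GFP fluorescence to mean of DMSO wells on the plate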
LAP4 cherry2: LAP4-GFP expression modulators in yeast, confirmation, cell-based, second cherry pick, flow cytometry. AID 2621, 2010. GFP response vs DMSO, % at 10 µM. 20% of 590 active. S. cerevisiae LAP4-GFP strain, 3 h. shares compounds with LAP4-GFP MLPCN;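 active = GFP signal as percent of the solvent control above about 150%, meaning raised reporter expression, limit read from the data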;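 note: ratio of well median GFP fluorescence to plate DMSO mean so 100% = DMSO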
MEP2-GFP pick2: modulators of MEP2-GFP levels in yeast, confirmation, S. cerevisiae, flow cytometry GFP, second cherry picks | 10% of 590 active | shares compounds with LAP4-GFP MLPCN | AID 2622, 2010 | S. cerevisiae MEP2-GFP strain, 3 h | GFP response vs DMSO, % at 10 µM;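 active = GFP signal above 150% of the solvent control wells, that is a rise of more than half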;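 note: median channel GFP fluorescence of all gated yeast cells per well; ratio of median GFP to plate DMSO average so 100% = DMSO level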
RPL19A-GFP pick2: RPL19A-GFP modulators in TOR pathway yeast, confirmation, cell-based, S. cerevisiae, flow cytometry, second cherry pick; shares compounds with LAP4-GFP MLPCN; S. cerevisiae RPL19A-GFP strain, 3 h; stronger effect = lower value; 100% means same as DMSO wells; GFP response vs DMSO, % at 10 µM; 3% of 590 active; AID 2623, 2010;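 active = under 65% GFP response relative to DMSO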;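 note: median GFP channel fluorescence per well over the all cells gate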
CIT2-GFP pick2: modulators of CIT2-GFP expression in yeast, confirmation, flow cytometry, second cherry pick, single plex. GFP response vs DMSO, % at 10 µM. 8% of 590 active. shares compounds with LAP4-GFP MLPCN. S. cerevisiae CIT2-GFP strain, 3 h; DMSO control wells read 100%;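 active = GFP response vs DMSO above about 150%, limit read from the data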;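 note: median green fluorescence per well over all gated yeast cells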
AGP1-GFP pick2: AGP1-GFP expression modulators, hit retest, confirmation, cell-based, flow cytometry, S. cerevisiae, cherry pick set 2; percent response vs DMSO, % at 10 µM; shares compounds with LAP4-GFP MLPCN; 590 tested, under 10 active; S. cerevisiae AGP1-GFP strain, 3 h;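 active = over 150 percent of DMSO response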;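 note: median GFP channel fluorescence over all cells without mother daughter split; sample median GFP divided by mean DMSO control so 100% equals DMSO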
s288c autofluor: compound autofluorescence in yeast s288c, dose response, artefact control for yeast TOR pathway GFP screen, s288c strain; shares compounds with LAP4-GFP MLPCN; S. cerevisiae s288c, 520 nm autofluorescence, flow cytometry, 3 h; stronger effect = higher value; zero means same as solvent-only cells; fluorescence change (kMESF span) at 33 µM; 610 tested, under 10 active; AID 2757, 2010;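 active = fluorescence span over the dose series, or activity score, above about 33, limit read from the data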
s288c autofl DR: autofluorescence of compounds in yeast s288c, dose response, artefact control for yeast TOR pathway GFP screen, primary hits, KU SAR, s288c parental | fluorescence change (span) at 33 µM | S. cerevisiae s288c parental, compound autofluorescence, flow cytometry, 3 h | shares compounds with LAP4-GFP MLPCN | 110 tested, under 10 active;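 active = fluorescence change span, or the activity score built from it, above 25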
TORC1 bypass gr: wild-type yeast growth inhibition sparing TORC1 bypass cells, mechanism study for yeast TOR pathway GFP screen, BY4741 wild type, TORC1 bypass strain; S. cerevisiae BY4741 spot growth rating, 48-72 h; stronger effect = lower value; shares compounds with LAP4-GFP MLPCN; 120 tested, under 10 active; growth rating (0-3) at 30 µM;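 active = growth rating at most 1 for wild type yeast while the TORC1 bypass strain still grows fully, rated 3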
* hit, by the source's call; / = no result shown. Hits are enriched below; roughly 0.93% of the tested compounds scored in any of these assays.

SMILES	AGP1-GFP MLPCN	RPL19A-GFP yeast	LAP4-GFP MLPCN	MEP2 TOR yeast	CIT2 TOR yeast	LAP4 cherry2	MEP2-GFP pick2	RPL19A-GFP pick2	CIT2-GFP pick2	AGP1-GFP pick2	others
Oc1ccc(N=Nc2ccccc2)o1	96	112	165*	97	112	/	/	/	/	/	s288c autofluor=0.41
O=C(NNC(=S)NC(=O)c1ccco1)c1ccc(F)cc1	120	98	218*	116	103	/	/	/	/	/	s288c autofluor=1.5
CN1CCN(c2nc(-c3ccccc3)c3cc(Cl)ccc3n2)CC1	92	92	91	100	82	/	/	/	/	/
N/C(=N\OC(=O)c1cccc(Br)c1)c1ccccc1	63	93	178*	103	120	/	/	/	/	/	s288c autofluor=0.1
O=C(O)/C(=C\c1cccs1)c1ccccc1	103	98	105	91	88	/	/	/	/	/
COc1ccc(N/N=C(\C#N)C(N)=O)cc1	110	92	165*	123	147	/	/	/	/	/	s288c autofluor=7.8
CCCCC(=O)NNC(=S)NC(=O)c1ccc(C)cc1	129	96	193*	114	111	/	/	/	/	/	s288c autofluor=1.1;s288c autofl DR=0.89;TORC1 bypass gr=3
COC(=O)c1cccc(-c2cc(Nc3cc(C)[nH]n3)nc(NCc3ccccc3)n2)c1	/	/	/	/	/	/	/	/	/	/	TORC1 bypass gr=3
C#CCOc1c(Cl)cc(C2C3=C(CCCC3=O)N(CC(=O)O)C3=C2C(=O)CCC3)cc1OC	33	52	87	117	80	104	117	101	111	99
CCOc1cc(N2CCOCC2)c(OCC)cc1NC(=S)NCCCOC	100	96	100	101	94	/	/	/	/	/
Cc1ccc(Nc2nc(-c3sc(N)nc3C)cs2)cc1	98	101	94	98	97	/	/	/	/	/
CC(C(=O)NCC1CCCCC1)N(C)CC(=O)Nc1ccc(N2CCOCC2)cc1 (stereo not given)	106	101	98	108	108	/	/	/	/	/
C=CCNc1cc(N2CCCC2)ccc1[N+](=O)[O-]	95	104	106	105	96	/	/	/	/	/
CC(C)OC(=O)CSc1nc2ncc(Cl)cc2[nH]1	95	100	106	107	93	/	/	/	/	/
CCn1c(CSc2n[nH]c(N)n2)nc2cc(C(=O)O)ccc21	104	101	125	178*	109	97	98	100	101	101
CCn1c(=O)c([N+](=O)[O-])c(Cl)c2ccccc21	76	62	104	95	90	118	133	72	81	77
CCCCN(C)C1=CC2=CC(=C(C#N)C#N)CCC2CC1 (stereo not given)	123	126	190*	335*	207*	489*	821*	152	619*	133
Oc1ccc(CNc2ccccc2)c2cccnc12	99	95	78	105	102	103	124	105	121	103	s288c autofluor=0.4
CCOC(=O)N1CCc2c(sc(NC(C)=O)c2C(N)=O)C1	101	101	109	104	98	/	/	/	/	/
COc1ccc(-c2[nH]ncc2N=Nc2cc(C)cc(C)c2)cc1	95	98	94	98	87	/	/	/	/	/
Cc1cc(NC2CCCCC2)nc(NCc2ccccc2)n1	108	111	103	114	115	/	/	/	/	/
Nc1nc(Nc2cccc(Cl)c2)nc(Nc2cccc(F)c2)c1[N+](=O)[O-]	/	/	/	/	/	/	/	/	/	/	s288c autofl DR=0.16;TORC1 bypass gr=3
COc1ccc(S(=O)(=O)N2CCOC2CNC(=O)C(=O)NCCCN2CCOCC2)cc1 (stereo not given)	112	106	108	98	106	/	/	/	/	/
O=c1c2cnn(-c3ccccc3)c2ncn1Cc1ccco1	77	64	121	99	52	130	100	99	98	93	s288c autofluor=0.1
OCCc1c[nH]c2ccc(OCc3ccccc3)cc12	96	98	99	100	97	/	/	/	/	/
CC(C)[C@H](NC(=O)c1ccco1)C(=O)OCC(=O)Nc1cccc(F)c1	99	98	101	120	107	/	/	/	/	/
Cc1ccc(N/N=C(\C#N)C(N)=S)c(C)c1	101	84	161*	142	90	166*	218*	86	136	128	s288c autofluor=4.1
COc1ccc2c(n1)Sc1nc3ccccc3nc1N2	62	68	115	115	74	/	/	/	/	/
O=[N+]([O-])c1ccc(SCCO)nc1SCCO	101	94	110	105	95	/	/	/	/	/
